An excerpt weighted towards active compounds, which were near 0.95% of everything screened.
Giardia FBPA inh – inhibitors of Giardia lamblia fructose-1,6-bisphosphate aldolase; AID 2451; purified Giardia FBPA; Potency, µM (top dose mostly 59.6 µM), for the others: top-dose activity, negative = inhibition, actives largely listed as inhibitors; 290,000 tested, 0.71% active; A8B2U2; further: nearly all actives have a fitted effect of over 55% in size
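40 nM FBPA preincubated 10 min at RT with compound (up to 57.5 uM final), then substrate plus GAPDH/TPI/NAD/arsenate coupling and diaphorase/resazurin added. Fluorescence read after 20 min at RT, 525/598 nm.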
RE007 growth inh – less growth of the S. pombe RE007 Vpr strain; 360,000 tested, 0.21% active; Potency, µM (titrated, usually from 92.2 µM), without a hit: at the highest dose activity change, negative = less growth, usual class: inhibitors; S. pombe RE007 Vpr strain, BacTiter-Glo ATP luminescence, 24 h; active means well fitted falling curve with a large enough effect; inconclusive means small, poorly fitted or top-dose-only effect; inactive means no such curve, though single readings can be large or run the other way; further: nearly all actives have a fitted effect of over 50% in size
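Fission yeast RE007 carrying one integrated HIV-1 vpr copy, seeded at OD 0.01 in PMG+AL medium with 23 nL pinned compound. Grown 24 h at 30 degrees; viability read by BacTiter-Glo luminescence after 5 min.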
Tb PYK inh – T. brucei pyruvate kinase inhibition. TbPYK enzyme, Kinase-Glo Plus ATP luminescence, 45 min. Potency, µM (top dose mostly 76.8 µM), for the others: at the top dose activity, negative = inhibition, most hits filed as inhibitors. Q57TT1. 410,000 tested, 0.12% active; further: nearly all actives have a fitted effect of over 50% in size
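Quantitative HTS: titrated library compounds versus trypanosomal pyruvate kinase in TEA buffer (pH 7.2) containing KCl, MgCl2, BSA and Tween-20. Reactions were initiated with ADP, 130 uM final. Kinase-Glo Plus luminescence was read after 45 min at RT.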
LmPK inhibitor – LmPK (Leishmania mexicana) enzyme inhibition; 290,000 tested, 0.37% active; purified LmPK, Kinase-Glo ATP luminescence, 1 h; Potency, µM (highest dose often 57.5 µM), without a hit: at the highest dose activity change, negative = inhibition, usual class: inhibitors; Q27686
Target sequence (Q27686 whole entry, looked up): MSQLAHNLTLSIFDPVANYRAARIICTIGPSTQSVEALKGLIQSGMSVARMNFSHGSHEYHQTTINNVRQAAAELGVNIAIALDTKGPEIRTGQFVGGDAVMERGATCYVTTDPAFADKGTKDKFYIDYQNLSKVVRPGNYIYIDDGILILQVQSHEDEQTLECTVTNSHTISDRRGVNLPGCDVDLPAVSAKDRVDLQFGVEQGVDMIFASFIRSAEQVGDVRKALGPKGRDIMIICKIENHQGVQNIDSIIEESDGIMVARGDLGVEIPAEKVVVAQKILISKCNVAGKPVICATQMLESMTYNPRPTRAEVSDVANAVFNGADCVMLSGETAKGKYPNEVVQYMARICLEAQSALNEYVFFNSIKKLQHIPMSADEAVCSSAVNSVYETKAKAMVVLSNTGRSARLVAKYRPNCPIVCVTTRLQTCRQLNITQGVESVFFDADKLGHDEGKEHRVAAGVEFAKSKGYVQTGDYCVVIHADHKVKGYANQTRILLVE
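qHTS format; LmPK 0.1 nM; substrates PEP 0.5 mM and ADP 0.1 mM. One-hour room-temperature incubation, then coupled luciferase luminescence; 0.5 nM enzyme wells mark activation.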
* marks the source's active call; other numbers are inactive results; ? = inconclusive; · = not tested or not shown; ! = not confirmed by another sample; [ ] = dose if it differs, or a comment. Unless noted, the call rests on the fitted dose curve; in most records, active means well fitted curve in the direction sought with a large enough effect; inconclusive means small, poorly fitted or top-dose-only effect, or another doubt; inactive means no such curve, though single readings can be large; an effect the other way counts as inactive or inconclusive. On the % scale 0 is the no-effect control and ±100 the full control effect; potency means the concentration at half of the fitted maximal effect.

SMILES	Giardia FBPA inh	RE007 growth inh	Tb PYK inh	LmPK inhibitor
Cc1[nH][nH]c(=O)c1C(c1ccc(-c2ccc(Cl)cc2Cl)o1)c1c(C)[nH][nH]c1=O	13µM*	·	·	13%
C[C@H](NC(=O)[C@H]1N2C(=O)c3ccccc3C2SC1(C)C)C(=O)N1CCN(C)CC1 (stereo partly specified)	-5%	-9%	-4%	-4%
O=C(O)c1ccnc(C(=O)O)c1	1.8µM*	8%	2%	3%
O=c1[nH]cc(N=Cc2cc([N+](=O)[O-])ccc2O)c(=O)[nH]1	26%	·	·	-4%
O=C(NC1CCCCCC1)c1ccc([N+](=O)[O-])s1	·	45µM*	4%	·
COc1ccccc1C1CC(=O)Oc2cc(C)c(Cl)cc21 (stereo unspecified)	-7%[89.2 µM]	-9%	2%	·
COCCn1c(C23CC4CC(CC(C4)C2)C3)n[nH]c1=S	0%	17%	7.9µM*	-27%
CCOC(=O)COc1ccccc1/C=C\[N+](=O)[O-]	-10%	32µM*	?	2%
COc1ccc(NC(=O)Cc2csc(COc3cccc(C)c3)n2)c(OC)c1	·	·	0%	·
COC(=O)C1=C(C)NC(C)=C(C(=O)O[C@H]2CCN(Cc3ccccc3)C2)C1c1cccc([N+](=O)[O-])c1 (stereo partly specified)	·	·	-7%	·
Cc1ccccc1CC(=O)N1CCN(C(=O)c2ccco2)CC1	10%	-14%	9%	-1%
S=c1[nH]nc(-c2ccccc2)n1/N=C/c1cccs1	6%	-13%	11µM*	?
Fc1ccccc1-n1c(-c2ccc3ccccc3n2)n[nH]c1=S	-23%	-17%	?	-12%
CC(C)(C)C(=O)NCC12C=CC(O1)C1C(=O)N(c3ccccc3)C(=O)C12 (stereo unspecified)	-1%	8.9µM*	?	11%
Cc1cccc(-n2c(-c3ccncc3)n[nH]c2=S)c1	-27%	8%	?	14µM*
S=c1[nH]nc(-c2ccc3ccccc3n2)n1-c1ccc2c(c1)OCCO2	13%	-3%	4.5µM*	8.9µM*
O=C(CN1CCCC1)Nc1ccc(OC(F)(F)F)cc1	?	-8%	44%	2%
Clc1ncccc1-c1nnn(-c2ccccc2)n1	4%	-23%	-11%	16µM*
CC1(C)OC(=O)C(=CNc2cccc(O)c2)C(=O)O1	-2%	2%	-3%	-4%
C=CCN1CCc2cccc3c2[C@H]1Cc1ccc(O)c(O)c1-3	?	?	?	1.6µM*
Cc1cc(C)nc(N/N=C/c2sccc2C)n1	-17%	-4%	-20%	?
CC(C)CC(NC(=O)NC(CCC(=O)O)C(=O)O)C(=O)O (stereo unspecified)	1%	·	·	·
CN(C)[C@H]1C(=O)C(C(=O)NCN2CCCC2)=C(O)[C@]2(O)C(=O)C3=C(O)c4c(O)cccc4[C@@](C)(O)[C@H]3C[C@@H]12	4.5µM*	·	0%[33.2 µM]	·
CCc1ccc(S(=O)(=O)/N=C2\C=CC(=O)c3ccccc32)cc1	7.1µM*	·	·	-15%
Cn1c(SCC(=O)N/N=C/c2cccs2)nc2ccccc21	-17%	4%	3%	-3%
SMILES	Giardia FBPA inh	RE007 growth inh	Tb PYK inh	LmPK inhibitor
CCc1nn2cc(-c3ccccc3)nc2s1	-3%	?	?	11µM*
C[C@H]1c2cccc(O)c2C(O)=C2C(=O)[C@]3(O)C(O)=C(C(N)=O)C(=O)[C@@H](N(C)C)[C@@H]3[C@@H](O)[C@@H]21	?	-13%[18.4 µM]	2%	4%
CCN(Cc1ccncc1)Cc1c(O)ccc2cc(Br)ccc12	8.9µM*	-18%	-13%	1%
Cc1ccccc1NC(=O)CN1CCCC1	·	13%	-5%	·
CN(C)CC(C(=O)c1ccccc1)c1ccccc1 (stereo unspecified)	-12%	40µM*	-6%	0%
COCCNC(=O)C(=O)Nc1cccc(Br)c1	0%	-6%	-2%	8%
CC(=O)N1CC[C@@H]2CC(=O)CC[C@@H]21	0%[136 µM]	·	·	·
CC1CCN(CCOc2ccccc2-c2ccccc2)CC1	?	5%	17%	-4%
Cc1nnc(C(C)C)n1C1CC2CCC(C1)N2CC[C@H](NC(=O)C1CCC(F)(F)CC1)c1ccccc1 (stereo partly specified)	·	·	11%	·
CCC(C)Cn1c(/C=C/c2ccccc2)nc2ccccc21 (stereo unspecified)	·	·	8%	·
COC(=O)CCC(=O)OC1(C)C(=O)C=C2C=C(CCCNC(=O)OC(C)(C)C)OC=C2C1=O (stereo unspecified)	-4%	·	·	·
Cc1cc(SCC(=O)N/N=C/c2ccc(O)c(O)c2O)c(C)cc1Br	3.5µM*	?	10%	-4%
N#Cc1c(-c2cccc(Br)c2)cc(-c2ccco2)[nH]c1=O	-11%	5%	1%	1%
O=C(O)c1ccccn1	·	-2%	2%	·
O=C1C2C(C(=O)N1/N=C/c1ccc(N3CCCCC3)o1)C1C=CC2C12CC2 (stereo unspecified)	?	0%	25µM*	-9%
COC(=O)CNc1n[nH]c(=S)[nH]c1=O	?	23%	-1%	-1%
CN=c1nc(-c2ccccc2)n(-c2ccccc2)s1	-2%	-2%	7.9µM*	·
Cc1ccc2sc(NNC(=O)c3cc(=O)c4ccccc4o3)nc2c1C	22µM*	-15%	-22%	0%
C/C(=N\O)c1ccc(OCC(=O)N2CCCCC2)cc1	·	·	0%	·
CC#CCN1c2ccccc2[C@]23C[C@@H](C(=O)OC)N(S(=O)(=O)c4ccc(C(F)(F)F)cc4)C2=NC(C(=O)OC)=C(C(=O)OC)[C@H]13	0%[12.9 µM]	·	·	4%[11.5 µM]
O=C1C=CC(=O)N1c1ccc(-c2nc3ccccc3o2)cc1	·	6.3µM*	11µM*	·
N=C(N)S/C=C\C(=O)O	-28%	·	·	·
Cc1ccc(Cl)cc1N(C)C(=O)c1cc2ccc3cccnc3c2[nH]1	·	·	-10%	·
O=[N+]([O-])c1ccc(Oc2ccc(N=C=S)cc2)cc1	·	·	0%	·
O=C(Nc1ccccn1)c1ccc2c(c1)OCO2	-10%	-16%	-23%	14µM*
SMILES	Giardia FBPA inh	RE007 growth inh	Tb PYK inh	LmPK inhibitor
CN(Cc1nc(Cc2ccccc2F)no1)[C@@H]1CS(=O)(=O)C[C@H]1O	6%	-4%	1%	-2%
Cc1ccccc1-n1c(Cc2cccs2)n[nH]c1=S	-4%	13%	?	8.9µM*
CN(C)c1cccc2c1c(NC(=O)c1ccc(Cl)cc1)nn2C	18µM*	6%	-14%	-3%
S=C(Nc1ccc(Cl)cc1)c1nc2ccccc2[nH]1	?	6.3µM*	-18%	-24%
O=C1C=CC(=O)N1CCNc1ncc(C(F)(F)F)cc1Cl	-17%	2.5µM*	?	2%
CCOCCCn1c(SCC(=O)Nc2ccccc2OC)nc2c(oc3ccccc32)c1=O	·	·	0%	·
CN(C)c1ccc(/C=C2\C(=O)Nc3ccccc32)c2ccccc12	-1%	·	·	·

Assay outcomes (PubChem)
